SMILES strings stand for the structures. The panel holds about 83,000 compounds, 20% with a hit somewhere; the sample as a whole holds those more often.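 The endpoint reported here, percent growth, reads 100 for growth as untreated, 0 for no net growth and -100 for all cells dead.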 Calls of active or inactive are those of the source.

For the experiment, the system named is SNB-19 CNS. Put plainly: NCI-60 one-dose screen, 48 h (100 = growth as untreated, 0 = no growth, -100 = all killed). Particulars: 10 µM unless noted. Here is the method: Growth inhibition of the SNB-19 human tumor cell line is measured as a screen for anti-cancer activity. Cells are grown in 96 well plates and exposed to the test compound for 48 hours. Compounds are tested at a single concentration, which is 10^-5 M for most compounds. The reported endpoint is percent growth (GI% or GIPRCNT), where numbers from 0 - 100% represent growth inhibition, and numbers from -100% - 0 represent cell death. For example, a value of 40 represents 60% growth inhibition. A value of 0 means no net growth occurred over the course of the experiment. A value of -40 indicates 40% of cells at the beginning of the experiment died by the end of the experiment. A value of -100 means all cells are dead at the end of the experiment.
NCI-60 Human Tumor Cell Lines Screen was performed using the standard one-dose NCI protocol, which is described in more detail at https://dtp.cancer.gov/discovery_development/nci-60/default.htm.
Compounds with GIPRCNT values below 10 were considered active. Activity score was based on GIPRCNT using the following formula: […]
Score is 0 for GIPRCNT values of 100 or above, 50 for GIPRCNT values of 0, and 100 for GIPRCNT values of -100.
Take `CC1(/C=C/c2ccc(-c3ccccc3)cc2)CCn2cnc3ncnc(c32)N1O` (stereo not given): the growth was 26.7% (inactive). On to `O=C(/C=C/c1cn(-c2ccccc2)nc1-c1ccccc1)CCC(=O)NO`, for which the growth is 112% (inactive).

With `O=c1cc(-c2ccccc2)nc(SCc2nc3cc(Cl)c(Cl)cc3[nH]2)[nH]1`, the growth was 109% (inactive). Consider `Cc1ccc(C(=O)c2ccc(CC(=O)N/N=C/c3cccc(O)c3O)n2C)cc1`, for which the growth was 46% (inactive). The result for `CCOC(=O)CC1CSC(N/N=C/c2ccc(F)c(Br)c2)=N1` (stereo not given) reads 110% (inactive); that for `CNC(=O)c1cc(Oc2ccc3c(c2)sc2nc(-c4cc(C(F)(F)F)cc(C(F)(F)F)c4)cn23)ccn1`, 62.8% (inactive).

Consider `Cc1cc(C(=O)CCCC(=O)c2cc(C)c(O)c(C)c2)cc(C)c1O`, for which the growth was 88.1% (inactive).

For the molecule `S=c1ccnc[nH]1`, the growth is 102% (inactive). As for `C#CCOc1cccc(Nc2ncnc3cc(NC(=O)CCl)ccc23)c1`, the growth is -88% (active). Regarding `Cc1ccc(S(=O)(=O)N2CCCN(c3nc(-c4ccccc4)nc4nc(-c5ccccc5)oc34)CC2)cc1`, the growth is 102% (inactive).

Regarding `O=c1cc(C(F)(F)F)c2cc(-c3cc4ccccc4c(=O)o3)c(O)cc2o1`, the growth is 67.7% (inactive). With `N#C/C(=C\c1ccc(-c2cccc(Cl)c2)o1)C(=O)Nc1ncc(Cc2ccc(Cl)cc2)s1`, the growth is 77.4% (inactive).

Take `COc1ccc(NC(=O)c2ccc(Nc3ncnc4c3cnn4-c3cccc(F)c3)cc2)cc1`: the growth is 94.7% (inactive). Turning to `Fc1cccc(CNc2c3ccccc3nc3ccccc23)c1`, the growth is 35.9% (inactive). Take `Cc1[nH]c(C(=O)Nc2ccccc2OC2CCN(CCN3CCOCC3)CC2)c(Cl)c1Cl`: the growth is 107% (inactive). For the molecule `Cc1ccc(S(=O)(=O)OC[C@]23CCC(C)(C)C[C@H]2C2=CC[C@@H]4[C@@]5(C)CCCNC(C)(C)[C@@H]5CC[C@@]4(C)[C@]2(C)CC3)cc1`, the growth is 85.7% (inactive).

`CCCCn1c(NC(C)=O)c(S(=O)(=O)c2ccccc2)c2nc3ccccc3nc21`: the growth is 98.7% (inactive).

For `c1ccc(Cn2cc3c(c2-c2ccccc2)CCc2cnoc2-3)cc1`, the growth is 70.6% (inactive). As to `COC(=O)c1c2c(c(C)[n+]([O-])c1C)C(=O)C(NCc1ccccc1)=CC2=O`, the growth was 7.59% (active). `Cc1c2ccccc2nc2cc3c(cc12)[C@H]1CC[C@]2(C)C(=O)CC[C@H]2[C@@H]1CC3`: the growth is 84.9% (inactive).

Take `COc1cc(-c2ccc[nH]2)[nH]c1/C=C1\N=C(C)C(CC(=O)OCC(C)(C)C)=C1C`: the growth is -33.3% (active).

For the molecule `COc1cc(OC)c2c(=O)c3c(CC=C(C)C)cc(OC)c(O)c3oc2c1`, the growth was 92.7% (inactive). As for `COCCn1cc(-c2csc(-c3c[nH]c4ccccc34)n2)c2cccnc21`, the growth was 65.5% (inactive).

As for `COc1ccc(C(=O)/C=C/c2ccccc2)cc1S(N)(=O)=O`, the growth was 40% (inactive). `Nc1cc(-c2ccc(Cl)cc2)nn1-c1nnc(/C=C/c2ccco2)c(=O)[nH]1`: the growth is 57.8% (inactive).

As for `CC[C@H](Nc1nc(N)nc(C)c1C#N)c1nc2cccc(CN(C)c3ncc(C(=O)NO)cn3)c2c(=O)n1-c1ccccc1`, the growth was 11% (inactive). `CC/C(=C(/c1ccc(O)cc1)c1ccc(OCCN2CCCCC2)cc1)c1ccc(OC)cc1`: the growth is 94.7% (inactive).

For the molecule `O=C(c1ccc(Br)cc1)C(Br)C(c1ccc(Cl)cc1)C(c1ccccc1)[N+](=O)[O-]` (stereo not given), the growth is 93.9% (inactive).

With `COc1ccc(Cl)cc1Nc1nc(C(F)(F)F)ccc1C(=O)N/N=C/c1ccc([N+](=O)[O-])cc1`, the growth was 22.9% (inactive).

With `O=C1/C(=C/c2cccc(Br)c2)COc2ccc(O)cc21`, the growth was 45.1% (inactive).

Take `C=C[C@@]1(C)CC(=O)[C@@H](C(C)(C)c2cn(C)c3ccc(Br)cc23)C[C@@H]1O[Si](C)(C)C(C)(C)C`: the growth is 98.9% (inactive). As for `O=S(=O)(N=C1C(Cl)=C(Cl)C(=NS(=O)(=O)c2ccccc2)C(Cl)=C1Cl)c1ccccc1`, the growth was 95.9% (inactive). As to `ClCCn1cnc2c(SCc3ccccc3)ncnc21`, the growth was 50.5% (inactive).

For `COc1ccc(C2[C@@H](c3ccccc3)C(=O)N2c2cc(OC)c(OC)c(OC)c2)cc1F` (stereo not given in full), the growth was 30.6% (inactive). In the case of `COc1ccc2c(c1)c(-c1nc(-c3ccc4ccccc4c3)cs1)cn2C`, the growth was 99.8% (inactive). Turning to `C/C=C1/CN(CCCCC)CC[C@H]1C(=O)c1cc2ccccc2[nH]1`, the growth is 96.7% (inactive). As for `CC(=O)c1c(Nc2cccc(F)c2)[nH]c2c(Cl)cc(Cl)c(Cl)c2c1=O`, the growth is 16.6% (inactive). Regarding `O=C1CCCCN1c1ccc(C2=NCCCN2)cc1`, the growth is 89.2% (inactive).

On to `O=C(/C=C/c1ccccc1)c1ccc(-n2cc(CN3CCN(c4cc5c(cc4F)c(=O)c(C(=O)O)cn5C4CC4)CC3)nn2)cc1`, for which the growth was 72% (inactive). Turning to `CCOC(=O)C1=C(c2ccccc2)N=C2N(c3ccccc3)N=C(C(C)=O)N2C1c1ccc(F)cc1` (stereo not given), the growth was 95.4% (inactive).

The values above are taken from PubChem BioAssay (NCI).
